High-throughput results deposited in PubChem by several laboratories.
A selection: hits, their analogues and other compounds. The true share with any hit is near 4.3%.
MITF TRPM1 HTS: activators of MITF-driven TRPM1 promoter reporter, primary screen, cell-based, SK-MEL-5, luciferase, single point; activation, % at 12.5 µM; AID 588334, 2011; hit rate 0.75% among 300,000; SK-MEL-5 TRPM1-promoter luciferase, 24 h; % of positive control, neutral wells = 0;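 active = mean activation of at least 80% with every replicate also reaching 80%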;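 note: 0% = neutral control wells and 100% = parthenolide positive control wells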
MLL AF4-AF9 inh: inhibitors of AF4 peptide binding to AF9, primary screen, biochemical, AlphaScreen, biotin-AF4 peptide, FLAG-AF9, single point | hit rate 0.47% among 350,000 | inhibition, % at 10 µM;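 active = every replicate reaching a set inhibition limit, whatever the replicate mean, cut at about 25% in these data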;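 note: 0% = plate neutral control median and 100% = total signal loss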
SMARCA2 activ: SMARCA2 (BRM) function activators, primary screen, cell-based, luminescence, high throughput; MG213 cells, MMTV-luciferase reporter, dexamethasone, overnight; hit rate 1% among 370,000; activation, % at 9.1 µM; in the data active = activation above about 7.8%;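 note: 0% = vehicle wells and 100% = reference activator wells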
esBAF inh: Bmi1 luciferase reporter increase in mESCs, primary screen, esBAF inhibitor project, mouse ES cells, Bmi1 luciferase knock-in, single point | hit rate 2% among 350,000 | 24 h; 100% = twice the neutral-well signal | reporter increase, % at 12.5 µM; in the data active = activation above about 40%;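 note: 0% = median of the plate's neutral control wells and 100% = double that signal; a rise in the Bmi1 reporter signal indicates esBAF inhibition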
Wnt bcat act: Wnt/beta-catenin pathway activators, primary screen, cell-based, plate reader, single point | Wnt/beta-catenin reporter cell assay, activator | activation, % at 9.35 µM | hit rate 1.2% among 300,000 | AID 743398, 2014; in the data active = activation above about 30%, passing the limit was not always enough;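 note: 0% = neutral control wells and 100% = positive control wells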
FGF22 binding: binders of human FGF22 protein, primary screen, FGF22 synaptogenesis inhibitor project, biophysical, thermal shift, single point; Fibroblast growth factor 22 (Homo sapiens), Q9HCT0; recombinant FGF22 thermal shift, SYPRO orange fluorescence; percent of sucrose octasulfate shift, DMSO zero; activity (Tm shift, normalised), % at 9.99 µM; hit rate 1.5% among 340,000; AID 651658, 2012;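 active = mean Tm shift, scaled 0 neutral to 100 positive control, at about 1.3% or above, every replicate too, limit read from the data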
Target sequence (Q9HCT0 whole entry, looked up): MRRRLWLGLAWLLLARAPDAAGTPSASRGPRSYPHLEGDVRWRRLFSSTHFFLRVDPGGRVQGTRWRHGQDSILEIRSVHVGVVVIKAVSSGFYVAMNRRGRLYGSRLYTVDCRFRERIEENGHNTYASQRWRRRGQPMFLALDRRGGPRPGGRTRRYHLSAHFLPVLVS
Numbers without * were called inactive; u = inconclusive; x = no result shown.

SMILES	MITF TRPM1 HTS	MLL AF4-AF9 inh	SMARCA2 activ	esBAF inh	Wnt bcat act	FGF22 binding
C[C@H](CO)N1C[C@H](C)[C@H](CN(C)C(=O)c2ccccc2)OCCCC[C@H](C)Oc2ccc(NS(=O)(=O)c3ccc(F)cc3)cc2C1=O	x	-4	x	5	x	1
CO[C@H]1O[C@H](CO)[C@@H](OC(=O)Nc2ccccc2)[C@H](OC(=O)Nc2ccc3c(c2)OCO3)[C@@H]1OC(=O)Nc1ccc2c(c1)OCO2	x	27*	x	x	x	-1
CN(C(=O)c1cccc(NC(=O)Cc2ccc(NC(=O)C3CCCN(C(=O)C4CC4)C3)cc2)c1)C1CCCC1 (stereo unspecified)	-1	0	4	8	-2	43*
O=C(Nc1ncccn1)c1ccc([N+](=O)[O-])cc1	13	-2	-2	x	0	0
O=C(Nc1ccc2c(c1)OCCO2)c1cccc(Cl)c1Cl	x	-3	1	88*	15	0
O=C(NNC(=S)NC(=O)c1ccco1)c1ccc(F)cc1	x	2	-1	x	1	6.2*
C[C@H](CO)N1C[C@H](C)[C@H](CN(C)Cc2cccc(C(F)(F)F)c2)Oc2ncc(C#CCN(C)C)cc2C1=O	x	4	x	-1	x	0
CCOC(=O)N1CCN(c2ccc(C(C)=O)cc2F)CC1	-7	x	-4	6	-6	x
O=C(c1cccnc1)N1CCN(C/C=C/c2ccccc2)CC1	1	-2	4	x	0	43*
COc1ccc(NC(=O)Nc2ccc3c(c2)C(=O)N([C@@H](C)CO)C[C@@H](C)[C@H](CN(C)S(=O)(=O)c2ccc(OC)cc2)OCCCC[C@H](C)O3)cc1	x	x	x	2	x	0
Cc1noc(C)c1NC(=O)N(C)C[C@H]1Oc2c(NS(=O)(=O)c3ccc(F)cc3)cccc2C(=O)N([C@@H](C)CO)C[C@H]1C	x	-2	x	-1	x	0
CO[C@@H]1CN(C)C(=O)c2ccc(NC(=O)c3nc4ccccc4s3)cc2OC[C@@H](C)N(Cc2cccnc2)C[C@H]1C	x	x	x	46*	x	x
CC1CC(C)CN(C(=O)COC(=O)CCC(=O)c2cccs2)C1 (stereo unspecified)	-6	4	-5	2	-6	44*
O=C(CC1CC1)N1CC2(C1)[C@@H](c1ccccc1)[C@@H](CO)N2C(=O)C1CCOCC1	x	-1	x	x	x	0
Clc1ccc2[nH]c(-c3ccccc3)cc2c1	46	x	3	60*	x	x
C[C@@H]1CN([C@@H](C)CO)C(=O)c2cc(-c3ccccc3)cnc2O[C@@H]1CN(C)C(=O)Nc1ccccc1F	x	-17	x	6	x	0
C[C@H]1CN([C@@H](C)CO)C(=O)c2c(c3ccccc3n2C)-c2ccccc2CO[C@H]1CN(C)Cc1ccc(Oc2ccccc2)cc1	x	-1	x	x	x	1.3*
N/C(=N\OC(=O)c1ccc(Br)cc1)c1cccc([N+](=O)[O-])c1	48	-12	1	72*	4	0
Cc1ccc(S(=O)(=O)Nc2ccc3c(c2)C(=O)N([C@@H](C)CO)C[C@@H](C)[C@H](CN(C)C)O3)cc1	x	-7	x	-4	x	0
CNCC(=O)Nc1ccc(Cl)c(C(F)(F)F)c1	7	0	6	x	-3	43*
O=C(O)c1ccc(N/N=C2/CCCc3ccccc32)cc1	42	-10	4	59*	17	0
NS(=O)(=O)c1ccc(NCc2cnc3ccccc3c2)cc1	x	-2	-3	-1	1	0
CCOC(=O)C1=C(c2ccccc2)O/C(=C(\C(=O)OC)C(F)(F)F)S1	22	x	-4	-18	x	x
CCOC(=O)C1=C(c2ccccc2)NC(N)=NC1c1ccc(OCc2ccc(Cl)cc2)c(OC)c1 (stereo unspecified)	-37	27*	1	x	14	0
OC[C@@H]1CC[C@@H](Cc2ccc(-c3ccccc3)cc2)O1	6	-3	4	68*	29	0
SMILES	MITF TRPM1 HTS	MLL AF4-AF9 inh	SMARCA2 activ	esBAF inh	Wnt bcat act	FGF22 binding
Cc1ccc(NC(=O)CC(NCC2CCCO2)C(=O)O)cc1C (stereo unspecified)	0	-6	-4	8	x	43*
CN(C)c1nc(-c2ccc([N+](=O)[O-])cc2)cs1	u	x	1	67*	x	x
COc1cccc(CNC(=O)CCC2CCCN(Cc3cc4ccccc4o3)C2)c1 (stereo unspecified)	-3	1	-3	x	5	0
CCCC(=O)c1ccc(N2CCN(S(=O)(=O)c3ccccc3)CC2)c(F)c1	9	x	-3	8	x	x
O=C(c1cc(-c2ccccc2Cl)nc2ccccc12)N1CCC1	7	8	-2	x	0	0
C[C@H]1CCCCO[C@@H](CN(C)CC2CCCCC2)[C@@H](C)CN([C@@H](C)CO)C(=O)c2cc(NC(=O)Nc3ccc4c(c3)OCO4)ccc2O1	x	-15	x	1	x	1.7*
Cc1cc(/C=C2\C(=O)NN(c3ccccc3)C2=O)c(C)n1-c1ccccc1O	43	-4	-2	58*	13	0
C[C@@H](NC(=O)[C@H]1N[C@H]2c3ccc(C4=CCCC4)c(=O)n3C[C@H]2[C@@H]1CO)c1ccccc1	x	1	x	4	x	0
COc1cccc(C#Cc2cnc3c(c2)C(=O)N([C@@H](C)CO)C[C@H](C)[C@H](CN(C)C(=O)C2CC2)O3)c1	x	-3	x	-6	x	0
O=C(NCC[C@H]1CC[C@H](NS(=O)(=O)Cc2ccccc2)[C@@H](CO)O1)C1CCCCC1	x	-1	x	2	x	0
C[C@@H]1CN([C@H](C)CO)C(=O)c2ccccc2-c2ccccc2CO[C@@H]1CN(C)C(=O)Nc1ccccc1C(F)(F)F	x	-4	x	3	x	0
COc1ccc(CCNC(=S)NCCc2c[nH]c3ccccc23)cc1	-6	12	0	x	-1	1.4*
CC1CCN(C(=O)c2ccc(-c3ccccc3Cl)o2)CC1	110*	7	4	u	44*	0
COc1ccc(CN(C)C[C@@H]2OCCCC[C@@H](C)Oc3ccc(NC(=O)CCC(F)(F)F)cc3C(=O)N([C@H](C)CO)C[C@H]2C)cc1	x	2	x	-2	x	-1
O=C(Nc1ccccc1)c1cc(C2CCCCN2S(=O)(=O)c2ccccc2)on1 (stereo unspecified)	x	-2	-2	52*	18	0
CCS(=O)(=O)N1CCCCN2[C@H](CO)[C@H](c3ccc(C#Cc4ccccc4OC)cc3)[C@@H]2C1	x	-4	x	x	x	0
CN(C)C(=O)c1ccc(NC(=O)CSc2nnc(-c3ccc4c(c3)OCO4)o2)cc1	2	0	-1	2	0	0
CCCNC(=O)N1CC2(CCN(CC3CCCCC3)CC2)c2c([nH]c3cc(OC)ccc23)[C@@H]1CO	x	-1	x	x	x	0
COCC(=O)N1CC[C@@H]2[C@H]1c1cc(-c3ccc(OC)cc3)ccc1N(C)[C@@H]2CO	x	-3	x	-8	x	0
CCCNC(=O)C[C@H]1C[C@@H]2c3cc(NS(=O)(=O)c4ccccc4)ccc3O[C@@H]2[C@H](CO)O1	x	x	x	-1	x	0
O=C(C[C@H]1C[C@H]2c3cc(NC(=O)CC4CC4)ccc3O[C@H]2[C@@H](CO)O1)NCc1ccccn1	x	-4	x	-4	x	-1
Oc1c(C=Nc2ccc(Cl)cn2)sc2ccccc12	46	11	4	x	46*	0
O=C(c1ccccc1)c1ccc[nH]1	5	3	-4	6	-7	43*
COc1cccc(C(=O)Nc2nc3ccccc3s2)c1	66	0	1	3	26	0
